# High-throughput results as filed in PubChem.
# HCV inhibitor: blocks hepatitis C virus; Potency, µM (series often up to 41.8 µM), hits mostly inhibitors; 3.4% of 340,000 active; Huh7.5.1 HCVcc-Cre infection, luciferase reporter, 44 h; active means well fitted inhibition curve with a large enough effect; inconclusive means small, poorly fitted or top-dose-only effect, or another doubt; inactive means no such curve, though single readings can be large or run the other way
#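 Whole-lifecycle infectious HCVcc-Cre system; cells 1,000/well, compound then virus (~0.5 moi) added 4 h after plating, 44 h culture. Luciferase read 15 sec following 15 min substrate incubation, room temp.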
# Lassa entry inh: blocks Lassa virus binding to or entry into cells; Lassa virus pseudotype entry inhibition, cell reporter; Potency, µM (top dose mostly 37.9 µM), hits mostly inhibitors; 1.2% of 300,000 active; calls by dose curve; tested in HEK293 cells; further: nearly all actives have a fitted effect of over 50% in size
# VACV Venus inh: inhibitors of vaccinia virus (Venus reporter) | Vaccinia virus Venus reporter expression, fluorescence | Potency, µM (series often up to 36.5 µM), most hits filed as inhibitors | 0.46% of 330,000 active; calls by dose curve; tested in A549 cells; further: nearly all actives have a fitted effect of over 30% in size
# Marburg entry inh: blocks Marburg virus binding to or entry into cells. 1.8% of 300,000 active. Marburg virus pseudotyped entry inhibition, cell reporter. Potency, µM (top dose mostly 37.8 µM), hits mostly inhibitors; calls by dose curve; tested in HEK293 cells
# Vaccinia mCherry: vaccinia inhibition (mCherry reporter); Vaccinia virus mCherry reporter infection, fluorescence; Potency, µM (doses to about 36.5 µM), most hits filed as inhibitors; 0.63% of 310,000 active; calls by dose curve; tested in A549 cells; further: nearly all actives have a fitted effect of over 35% in size
# Numbers stand for hits; 0 = inactive; ? = inconclusive; - = no result given. Compounds with a hit are over-represented: about 4.6% of the library has one in this group of screens.
SMILES,HCV inhibitor,Lassa entry inh,VACV Venus inh,Marburg entry inh,Vaccinia mCherry
O=C1OC(c2cccc(Cl)c2)N=C2C1C=NN2c1ccccc1 (centres undefined),-,-,-,0,-
C=CCc1ccccc1OCC(O)CNC(C)C (centres undefined),?,0,0,18µM,0
COc1ccc(OCC(O)CNC(C)c2ccccc2)cc1 (centres undefined),0,-,-,-,-
C[n+]1c(-c2ccccc2)cc2c(=Cc3ccc([N+](=O)[O-])cc3)c3ccccc3n21,?,10µM,0,?,0
COc1ccccc1-n1cnc2c(c1=O)c1nc3ccccc3nc1n2-c1ccc(C)c(C)c1,7.9µM,-,?,-,?
Cc1cc(S(=O)(=O)Nc2ccc(C(=O)NCC3(N4CCCCC4)CCCCC3)cc2)ccc1F,0,?,0,11µM,0
CCC(=O)OCC(=O)N=c1sccn1Cc1ccc(C)cc1,0,-,-,-,-
CNc1c2cccc(C)c2nc2c(C(=O)NCCN(C)C)cccc12,1.4µM,?,2.2µM,?,2.2µM
O=C(c1cnc2ccc3ccccc3c2c1)c1cc(F)ccc1O,5.6µM,-,0,-,?
Cc1ccc(C(=O)NCCN(C)C)c(C)c1,0,?,0,0,0
Cc1ccc(-n2nnnc2-c2cnc(-c3cccnc3)nc2C(F)(F)F)cc1,10µM,?,-,0,-
COc1ccc(CC2(C)OC(c3ccc(C)c([N+](=O)[O-])c3)=NN2C(C)=O)cc1 (centres undefined),?,0.79µM,0,?,0
O=C(CCl)N1N=C(c2ccco2)CC1c1ccco1 (centres undefined),11µM,?,0,?,?
Cc1cc(S(=O)(=O)Nc2ccc(C(=O)NCC3(N(C)C)CCCCC3)cc2)ccc1F,0,0,0,0,0
CC(=O)N1CCN(Cc2nc3cc(NC(=O)c4ccccc4Cl)ccc3n2C)CC1,0,-,0,0,0
Cc1cccc(NC(=S)NC2CC3CCCC(C2)N3Cc2cccs2)c1 (centres undefined),?,?,?,1.6µM,?
CC1CCC(C(C)C)C(OCC(O)CNC(C)c2ccccc2)C1 (centres undefined),?,?,10µM,?,10µM
O=C(C1CCN(c2ncnc3c2nc2n3CCCCC2)CC1)N1CCN(c2ccccc2F)CC1,0,0,0,-,0
COc1cccc(CNC(=O)COc2cc3c(c4oc(=O)cc(C)c24)CCC(C)(C)O3)c1,1.4µM,-,0,-,0
C[n+]1c(-c2ccccc2)cc2c(=Cc3ccccc3)c3ccccc3n21,?,7.9µM,0,?,0
CCOC(=O)C1=C(C)N(c2ccc(OC)cc2)C(=O)/C1=C\c1cccs1,13µM,0,-,0,-
Cc1cc(C(=O)NCCCN2CCOCC2)n(-c2ccccc2)n1,0,-,0,-,0
Cc1ccsc1CN(C(=O)c1oc2cc(Br)ccc2c1C)C1CCS(=O)(=O)C1 (centres undefined),-,?,0,?,0
Cc1ccc2nc(Cl)c3cc(C(=O)NCCCN4CCC(C)CC4)sc3c2c1,-,?,0,0,0
O=C(CCn1c(=O)[nH]c2ccccc21)NCC1Cc2cc(Cl)cc(-c3ccncc3)c2O1 (centres undefined),-,-,0,-,0
SMILES,HCV inhibitor,Lassa entry inh,VACV Venus inh,Marburg entry inh,Vaccinia mCherry
Cc1nn(-c2ccccc2)c2sc(C(=O)NC3CCCCC3)cc12,2.5µM,0,0,0,0
COc1ccc(CCNC(=O)CCc2c(C)c3cc4c(C)c(C)oc4cc3oc2=O)cc1,-,0,?,?,0
CN(C)c1ccc(Cc2cc3c(O)ccc(O)c3cc(Cc3ccc(N(C)C)cc3)c2=O)cc1,11µM,0,0,?,0
COc1ccc(N2CCN(CCCNC(=O)c3cc4sccc4n3C)CC2)cc1,13µM,0,-,?,-
CC(C)=CCN1C(=O)[C@@]2(CC(C)=C[C@@H](COCc3ccccc3)O2)c2ccccc21,-,?,-,0,-
Cc1nn(-c2ccccc2)c(C)c1CC(=O)NCC1Cc2cc(-c3cncnc3)ccc2O1 (centres undefined),-,-,0,-,0
COc1cc(CNn2nnnc2N)cc(Br)c1OCc1c(Cl)cccc1Cl,13µM,?,-,?,-
CCCN1CCc2cccc3c2[C@H]1Cc1ccc(O)c(O)c1-3,?,?,0,?,0
CCCN1CCN(CCCNC(=O)c2cc3c(Cl)nc4ccccc4c3s2)CC1,-,0,0,?,0
Cc1ccc(Cn2c(C)c3cnn(CC(=O)NCCc4ccc(Cl)cc4)c(=O)c3c2C)cc1,-,0,0,0,0
Cc1cccc2cc(CN(CC3CCCO3)C(=O)c3cccc(F)c3)c(N(C)C)nc12 (centres undefined),-,-,0,-,0
Cc1cc(=O)oc2c3c(cc(OCC(=O)NCc4cccnc4)c12)OC(C)(C)CC3,?,-,0,-,0
COc1ccc(NC(=O)CN2C(=O)C(c3ccccc3)=NC23CCC(C)CC3)cc1Cl (centres undefined),-,0,0,20µM,0
CCCC(NCC(O)COc1ccc(-c2ccccc2)cc1)c1ccccc1 (centres undefined),11µM,-,-,-,-
CC1CCN(CCCNC(=O)c2cc3sccc3n2C)CC1,0,0,-,?,-
c1ccc(-n2nnnc2-c2cnc(-c3ccncc3)nc2-c2cccs2)cc1,0,0,-,0,-
CCCn1c(C)cc(C(=O)Cn2nnc3ccccc3c2=O)c1C,0,?,0,14µM,0
COCCn1c(C)cc(C(=O)Cn2nc(C(=O)O)c3ccccc3c2=O)c1C,0,0,-,?,-
COc1ccc(C(=O)NCC2Cc3c(F)ccc(-c4nc(C)cnc4C)c3O2)cc1F (centres undefined),-,-,0,-,0
O=C(Cc1n[nH]c(=O)c2ccccc12)OCc1c(Cl)cccc1Cl,0,0.63µM,0,0.52µM,?
C/C(=N\NC(=O)NC1CCCCC1)c1ccc(Cl)s1,3.2µM,?,0,0,0
COc1ccc2c(c1O)-c1cccc3c1C(C2)N(C)CC3 (centres undefined),-,-,-,1µM,-
O=S(=O)(c1ccc(Oc2ccccc2)cc1)N1CCOCC1,?,0,-,0,-
Cc1noc2ncnc(Oc3cc(Cl)ccc3Cl)c12,13µM,0,0,0,0
CCN1C(=O)[C@@H]2[C@H]3[C@H](O)[C@H](O)CC(=NOC[C@@H](O)COCc4ccco4)[C@@H]3CC[C@H]2C1=O,-,-,-,0,-
SMILES,HCV inhibitor,Lassa entry inh,VACV Venus inh,Marburg entry inh,Vaccinia mCherry
COc1ccccc1CNC(=O)Cn1ncn2c(cc3sccc32)c1=O,-,-,0,0,0
CCOC(=O)CN1C(=O)NC(c2cccc(C(F)(F)F)c2)C(C(=O)OC)=C1C (centres undefined),-,-,-,0,-
CCc1ccc(Nc2ncc3c(n2)CC(C)CC3=O)cc1 (centres undefined),0,?,0,?,0
COc1ccc(-c2nc(NC(=O)c3[nH]c(C)c(C(C)=O)c3C)sc2C)cc1,1µM,0,0,?,0
Cc1cc(Cl)c2oc(C(=O)N3CCOCC3)c(C)c2c1,-,-,0,-,0
Cc1nn(-c2cccc(C(F)(F)F)c2)c(Cl)c1/C=N/Nc1cccc(C(=O)O)c1,0,?,0,?,0
Cc1cc(C)c(Cn2c3ccccc3c3cnn(CC(=O)NCCCc4ccccc4)c(=O)c32)c(C)c1,-,0,?,0,0
CCOC(=O)C1=C(N)n2c(s/c(=C/c3ccco3)c2=O)=C(C(=O)OCC)C1c1ccco1 (centres undefined),-,-,-,0,-
CC(=O)c1c(C)[nH]c(C(=O)Nc2nc(-c3ccc(Cl)cc3)cs2)c1C,?,?,0,?,0
C=CCN1[C@@H](C(C)C)COCCS1(=O)=O,-,-,0,-,0
